Records with an inconclusive call do not appear. Calls of active or inactive are those of the source.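 The calls were made as follows, unless noted: active = binding below the plate cutoff, the plate median minus 3 SD, with a reading above zero; inconclusive = below the plate cutoff but reading exactly zero; inactive = the rest.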

A short description of assay [1]: yeast TOR pathway RPL19A-GFP modulators, primary screen, cell-based, S. cerevisiae, multiplex flow cytometry (AID 1862; in the data active = percent of DMSO control GFP below about 86%;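 also: lower values mimic rapamycin by blocking the RPL19A rise seen in DMSO cells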). The note with it: S. cerevisiae RPL19A-GFP strain, flow cytometry fluorescence, 3 h; at 10 µM; stronger effect = lower value. On the technique in general: In flow cytometry, cells or beads pass a laser one at a time.
The nature of assay [2]: modulators of MEP2-GFP levels in yeast, primary screen, S. cerevisiae, multiplex flow cytometry (AID 1867;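 active = GFP response, as percent of the DMSO control, above the screen-wide mean plus 3 SD, about 139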;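 also: median GFP channel fluorescence of barcode-gated MEP2-GFP cells measured by flow cytometry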). Conditions: S. cerevisiae MEP2-GFP strain, 3 h, at 10 µM, stronger effect = higher value, 100% means same as DMSO wells.
A short description of assay [3]: modulators of CIT2-GFP expression in yeast, primary screen, S. cerevisiae, GFP fusion, multiplex flow cytometry (AID 1870;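 active = percent response above a set limit, the screen-wide mean plus 3 SD, cut at about 130% in these data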;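 also: barcoded CIT2-GFP strain pooled with four other GFP strains with rapamycin as positive control; median GFP fluorescence per well over plate mean of DMSO wells so 100% = DMSO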). The note with it: 3 h, at 10 µM, stronger effect = higher value.
The nature of assay [4]: modulators of LAP4-GFP expression in yeast, primary screen, S. cerevisiae, multiplex flow cytometry (AID 1873;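 active = GFP signal, as percent of the solvent control, above the screen mean plus 3 SD, about 149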). Conditions: 3 h, at 10 µM, stronger effect = higher value.
Assay [5] can be described thus: modulators of AGP1-GFP expression in yeast TOR pathway, primary screen, cell-based, multiplex flow cytometry, S. cerevisiae (AID 1887;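 active = GFP signal above the screen-wide mean plus 3 SD, that is over about 124.5% of the solvent control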;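 also: AGP1-GFP fusion strain of S. cerevisiae within a five-strain barcoded multiplex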). The note with it: 3 h, at 10 µM, stronger effect = higher value.
Assay [6] is described as follows: inhibitors of CD8+ T cell-vesicle binding, pilot screen, LFA-1/ICAM-1 modulator project, MLPCN validation set, flow cytometry (AID 2523;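 active = response below a set limit, under 55% cells CD8-positive and vesicle-bound, and CD8 cells' 90th-percentile brightness under 279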;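 as to vesicle binding response: mean PE anti-B7-1 fluorescence of CD8+ cells relative to row control; 100% = QL9-loaded vesicles with DMSO vehicle in the same plate row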). Conditions: 2C mouse CD8+ T cells, at 7 µM, stronger effect = lower value; double positive events: measured here: CD8+/vesicle+ event percentage.
The target in assay [7] is Integrin beta-1 (Homo sapiens) + Integrin alpha-4 (Homo sapiens) (UniProt P13612+P05556). Nature of the assay: inhibition of HUTS-21 binding to VLA-4, pilot screen, VLA-4 allosteric modulator project, U937 cells, HUTS-21 mAb, flow cytometry, validation set (AID 2674;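 active = inhibition above 50%, about 3 SD of the validation set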;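 also: antibody binding induced by the VLA-4 ligand LDV present at three times its Kd; 0% = LDV ligand with antibody and no compound and 100% = antibody without LDV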). Conditions: HUTS-21 LIBS mAb binding, at 6.7 µM, stronger effect = higher value, binding induced by LDV ligand.
Assay [8] is described as follows: superoxide lowering in aged yeast cells, pilot screen, validation compound set (AID 2706;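 active = superoxide response below 65% of plate, a cut near 3 SD across the whole screen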;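 also: yeast exposed to compound for one week at 30 degrees C before staining; 100% = mean of all compound wells on the same plate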). Conditions: S. cerevisiae aging, superoxide DHE fluorescence; at 10 µM; stronger effect = lower value.
Assay [9] deals with Beta-adrenergic receptor kinase 1 (Homo sapiens) (UniProt P25098). As to the kind of experiment: GRK2 binders displacing RNA aptamer, biochemical, validation, human GRK2, bead flow cytometry (AID 488806;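 active = aptamer binding inhibition above 30%, about 3 SD of noise from non-fluorescent compounds; inactive = inhibition at or below 30%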). The note with it: bead-bound GRK2, FAM-aptamer displacement, at 10 µM, stronger effect = higher value.
Assay [10] deals with Beta-2 adrenergic receptor (Homo sapiens) (UniProt P07550). Nature of the assay: beta2AR agonists driving receptor internalization, pilot screen, cell-based, FAP fluorogen, flow cytometry, validation set (AID 504459;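 active = percent response above 42, roughly 3 SD of non-fluorescent test compounds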;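 also: agonist-driven loss of surface beta2AR via internalization measured by FAP dye flow cytometry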). Conditions: Am2.2-beta2AR cells, FAP surface receptor flow cytometry; at 10 µM; stronger effect = higher value.
The target of assay [11] is AP-2 complex subunit beta (Homo sapiens) (UniProt P63010). As to the kind of experiment: inhibitors of arrestin peptide binding to AP2, pilot screen, biochemical, validation set, GST-AP2 beads, flow cytometry (AID 504541;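 active = inhibition above 54%, about 3 SD of non-fluorescent compounds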;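 also: AP2 carries R879A mutation and is captured from E. coli lysate; bead-bound FITC arrestin peptide fluorescence measuring arrestin peptide binding to AP2; 0% = DMSO wells and 100% = excess unlabeled arrestin peptide control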). The note with it: FITC arrestin peptide, at 10 µM, stronger effect = higher value, AP2 beta2 appendage fragment, R879A mutant.
Assay [12] is described as follows: yeast V-ATPase proton transport modulators, S. cerevisiae, pHLuorin, HTS validation (AID 504600; in the data active = response above about 15%;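 also: plate controls were DMSO for no effect and reference compound for full effect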). The note with it: S. cerevisiae pHLuorin cytosolic pH, at 10 µM, stronger effect = higher value.
Assay [13] concerns anti-desmoglein-3 scFv antibody binding to human DSG3. Nature of the assay: inhibitors of anti-DSG3 scFv binding to DSG3, pilot screen, biochemical, validation compound set, bead-based, flow cytometry (AID 588368).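 Also: signal is the median channel fluorescence of bead-bound GFP antibody.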 Conditions: Protein G beads, DSG3-Fc, scFv-GFP binding, at 10 µM, stronger effect = lower value.
Assay [14] is described as follows: inhibitors of fungal efflux pumps CDR1, CDR2, MDR1, pilot screen, validation compound set, multiplex, phenotypic (AID 588506;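 active = efflux inhibition above 0.42, the validation set average plus 4 SD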;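 also: Nile Red retained in cells so higher fluorescence means more efflux inhibition; 0 = negative control wells and 1 = enniatin B 25 µM full block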). The note with it: S. cerevisiae pump-expressing triplex, Nile Red efflux flow cytometry; at 10 µM; stronger effect = higher value; the pumps come from Candida albicans.
Assay [15] addresses ATP-binding cassette sub-family B member 6 (Homo sapiens) (UniProt Q9NP58). Nature of the assay: ABCB6 transporter inhibitors, pilot screen, K562-ABCB6 cells, flow cytometry, validation set (AID 588550;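 active = inhibition above the screen-wide mean plus 3 SD, about 51%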;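 also: 0% = DMSO wells and 100% = benzethonium chloride 70 µM positive control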). Conditions: K562-ABCB6 porphyrin accumulation, 1 h, at 10 µM, stronger effect = higher value.
A short description of assay [16]: promoters of myeloid differentiation in arrested cells, primary screen, cell-based, GFP/MAC1 double positive, flow cytometry, validation set (AID 588685;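 active = differentiation response of at least 50%, scaled between solvent and reference control, from cells with both markers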;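 also: compound exposure lasts four days before antibody staining and flow analysis; 0% = DMSO wells and 100% = 5 µM fulvestrant positive control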). Conditions: ER-HoxA9 marrow cells, stronger effect = higher value, normalized: vehicle 0, fulvestrant 100.

Chain of Beta-2 adrenergic receptor (Homo sapiens) (P07550 whole entry, looked up): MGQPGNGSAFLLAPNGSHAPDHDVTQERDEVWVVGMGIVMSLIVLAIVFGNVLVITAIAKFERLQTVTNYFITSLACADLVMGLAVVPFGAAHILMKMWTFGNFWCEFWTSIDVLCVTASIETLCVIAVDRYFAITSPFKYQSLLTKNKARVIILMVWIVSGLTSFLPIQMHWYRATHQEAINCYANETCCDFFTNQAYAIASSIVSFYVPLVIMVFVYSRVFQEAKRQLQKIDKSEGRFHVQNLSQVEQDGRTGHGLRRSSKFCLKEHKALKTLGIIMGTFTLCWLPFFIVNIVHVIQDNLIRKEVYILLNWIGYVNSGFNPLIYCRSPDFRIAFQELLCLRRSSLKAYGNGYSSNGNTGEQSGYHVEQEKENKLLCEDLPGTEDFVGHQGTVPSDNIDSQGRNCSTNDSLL
Chain of Beta-adrenergic receptor kinase 1 (Homo sapiens) (P25098 whole entry, looked up): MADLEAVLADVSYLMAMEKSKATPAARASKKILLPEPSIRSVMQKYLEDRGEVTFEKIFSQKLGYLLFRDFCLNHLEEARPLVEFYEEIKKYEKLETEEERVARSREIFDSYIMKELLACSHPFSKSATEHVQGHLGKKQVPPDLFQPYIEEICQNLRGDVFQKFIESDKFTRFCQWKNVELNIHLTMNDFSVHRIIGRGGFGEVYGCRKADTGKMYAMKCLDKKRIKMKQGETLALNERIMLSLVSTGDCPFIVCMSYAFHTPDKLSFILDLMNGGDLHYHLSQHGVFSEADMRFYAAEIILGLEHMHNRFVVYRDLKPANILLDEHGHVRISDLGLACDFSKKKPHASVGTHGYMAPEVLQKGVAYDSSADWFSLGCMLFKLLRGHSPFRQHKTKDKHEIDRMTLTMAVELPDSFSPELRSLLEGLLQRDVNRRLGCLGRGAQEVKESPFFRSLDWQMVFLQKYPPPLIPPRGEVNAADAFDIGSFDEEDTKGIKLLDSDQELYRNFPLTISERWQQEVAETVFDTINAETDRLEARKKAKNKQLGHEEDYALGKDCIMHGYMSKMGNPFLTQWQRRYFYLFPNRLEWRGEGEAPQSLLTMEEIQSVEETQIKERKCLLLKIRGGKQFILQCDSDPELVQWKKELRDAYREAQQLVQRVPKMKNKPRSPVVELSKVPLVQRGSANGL
Chain of Integrin beta-1 (Homo sapiens) + Integrin alpha-4 (Homo sapiens) (P05556 whole entry, looked up): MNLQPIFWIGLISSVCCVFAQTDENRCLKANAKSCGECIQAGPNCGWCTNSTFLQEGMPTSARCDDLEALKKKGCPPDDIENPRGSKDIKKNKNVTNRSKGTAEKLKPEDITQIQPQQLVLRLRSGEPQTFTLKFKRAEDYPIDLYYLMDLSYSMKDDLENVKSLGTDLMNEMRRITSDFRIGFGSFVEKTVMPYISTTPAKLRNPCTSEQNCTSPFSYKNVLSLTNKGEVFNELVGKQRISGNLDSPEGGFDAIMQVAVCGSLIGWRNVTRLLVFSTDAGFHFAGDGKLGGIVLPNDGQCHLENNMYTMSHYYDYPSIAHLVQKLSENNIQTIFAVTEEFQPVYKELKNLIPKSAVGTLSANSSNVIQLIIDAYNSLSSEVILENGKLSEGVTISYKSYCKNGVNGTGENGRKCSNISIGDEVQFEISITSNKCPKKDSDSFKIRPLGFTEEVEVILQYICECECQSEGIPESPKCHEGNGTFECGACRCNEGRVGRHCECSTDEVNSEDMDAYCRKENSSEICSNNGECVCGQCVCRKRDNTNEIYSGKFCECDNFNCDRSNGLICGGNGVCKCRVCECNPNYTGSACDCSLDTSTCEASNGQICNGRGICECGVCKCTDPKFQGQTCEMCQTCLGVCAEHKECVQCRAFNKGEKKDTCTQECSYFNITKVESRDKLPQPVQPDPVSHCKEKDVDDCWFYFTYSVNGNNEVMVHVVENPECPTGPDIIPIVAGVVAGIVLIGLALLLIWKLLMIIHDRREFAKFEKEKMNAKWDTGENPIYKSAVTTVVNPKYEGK
Chain of Integrin beta-1 (Homo sapiens) + Integrin alpha-4 (Homo sapiens) (P13612 whole entry, looked up): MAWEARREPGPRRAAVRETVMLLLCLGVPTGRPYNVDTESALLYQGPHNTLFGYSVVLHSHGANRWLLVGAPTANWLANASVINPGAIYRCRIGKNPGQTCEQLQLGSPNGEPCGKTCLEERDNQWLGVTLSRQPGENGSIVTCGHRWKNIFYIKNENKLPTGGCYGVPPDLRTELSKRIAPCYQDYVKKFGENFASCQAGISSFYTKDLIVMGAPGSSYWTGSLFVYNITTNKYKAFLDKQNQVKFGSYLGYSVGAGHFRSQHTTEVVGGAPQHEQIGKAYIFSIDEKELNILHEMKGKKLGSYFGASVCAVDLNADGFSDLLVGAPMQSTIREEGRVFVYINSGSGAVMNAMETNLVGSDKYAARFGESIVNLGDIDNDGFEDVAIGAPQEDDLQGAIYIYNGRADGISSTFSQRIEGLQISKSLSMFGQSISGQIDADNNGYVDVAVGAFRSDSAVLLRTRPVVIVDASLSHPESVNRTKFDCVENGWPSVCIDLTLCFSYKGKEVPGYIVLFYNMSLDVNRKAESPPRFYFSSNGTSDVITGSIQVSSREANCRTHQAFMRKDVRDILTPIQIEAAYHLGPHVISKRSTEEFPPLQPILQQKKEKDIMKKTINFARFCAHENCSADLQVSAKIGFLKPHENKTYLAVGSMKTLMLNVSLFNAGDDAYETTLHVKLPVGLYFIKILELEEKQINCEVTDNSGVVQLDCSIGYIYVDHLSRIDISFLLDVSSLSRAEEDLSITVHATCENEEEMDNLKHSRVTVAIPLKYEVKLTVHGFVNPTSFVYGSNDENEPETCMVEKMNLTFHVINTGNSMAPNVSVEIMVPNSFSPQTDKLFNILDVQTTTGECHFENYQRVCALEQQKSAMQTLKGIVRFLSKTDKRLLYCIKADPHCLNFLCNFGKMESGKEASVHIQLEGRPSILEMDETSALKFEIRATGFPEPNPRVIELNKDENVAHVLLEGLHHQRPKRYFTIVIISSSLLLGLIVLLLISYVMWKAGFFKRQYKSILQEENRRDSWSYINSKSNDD
Chain of ATP-binding cassette sub-family B member 6 (Homo sapiens) (Q9NP58 whole entry, looked up): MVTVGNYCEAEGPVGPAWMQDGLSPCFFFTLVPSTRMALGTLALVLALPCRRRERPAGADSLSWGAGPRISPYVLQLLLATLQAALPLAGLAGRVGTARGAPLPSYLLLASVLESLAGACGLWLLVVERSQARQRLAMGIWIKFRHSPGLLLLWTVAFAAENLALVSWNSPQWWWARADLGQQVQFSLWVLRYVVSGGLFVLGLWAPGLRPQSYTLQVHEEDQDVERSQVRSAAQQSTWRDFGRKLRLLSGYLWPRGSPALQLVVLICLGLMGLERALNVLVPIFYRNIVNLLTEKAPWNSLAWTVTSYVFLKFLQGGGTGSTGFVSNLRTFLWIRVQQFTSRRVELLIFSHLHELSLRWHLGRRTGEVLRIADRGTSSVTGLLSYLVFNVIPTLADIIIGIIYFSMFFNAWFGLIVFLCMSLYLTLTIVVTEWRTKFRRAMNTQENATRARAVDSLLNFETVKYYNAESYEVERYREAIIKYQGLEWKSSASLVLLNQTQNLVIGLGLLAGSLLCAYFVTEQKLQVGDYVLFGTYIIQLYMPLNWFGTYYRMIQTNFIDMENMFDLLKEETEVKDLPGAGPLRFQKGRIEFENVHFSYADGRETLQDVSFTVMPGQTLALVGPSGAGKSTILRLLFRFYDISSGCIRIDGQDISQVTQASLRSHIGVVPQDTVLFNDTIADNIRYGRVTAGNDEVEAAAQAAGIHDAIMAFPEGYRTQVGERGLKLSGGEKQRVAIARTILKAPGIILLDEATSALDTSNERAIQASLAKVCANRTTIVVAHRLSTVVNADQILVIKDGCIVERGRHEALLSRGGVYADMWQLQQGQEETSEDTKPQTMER
Chain of AP-2 complex subunit beta (Homo sapiens) (P63010 whole entry, looked up, the tested form may be a part, one chain of several): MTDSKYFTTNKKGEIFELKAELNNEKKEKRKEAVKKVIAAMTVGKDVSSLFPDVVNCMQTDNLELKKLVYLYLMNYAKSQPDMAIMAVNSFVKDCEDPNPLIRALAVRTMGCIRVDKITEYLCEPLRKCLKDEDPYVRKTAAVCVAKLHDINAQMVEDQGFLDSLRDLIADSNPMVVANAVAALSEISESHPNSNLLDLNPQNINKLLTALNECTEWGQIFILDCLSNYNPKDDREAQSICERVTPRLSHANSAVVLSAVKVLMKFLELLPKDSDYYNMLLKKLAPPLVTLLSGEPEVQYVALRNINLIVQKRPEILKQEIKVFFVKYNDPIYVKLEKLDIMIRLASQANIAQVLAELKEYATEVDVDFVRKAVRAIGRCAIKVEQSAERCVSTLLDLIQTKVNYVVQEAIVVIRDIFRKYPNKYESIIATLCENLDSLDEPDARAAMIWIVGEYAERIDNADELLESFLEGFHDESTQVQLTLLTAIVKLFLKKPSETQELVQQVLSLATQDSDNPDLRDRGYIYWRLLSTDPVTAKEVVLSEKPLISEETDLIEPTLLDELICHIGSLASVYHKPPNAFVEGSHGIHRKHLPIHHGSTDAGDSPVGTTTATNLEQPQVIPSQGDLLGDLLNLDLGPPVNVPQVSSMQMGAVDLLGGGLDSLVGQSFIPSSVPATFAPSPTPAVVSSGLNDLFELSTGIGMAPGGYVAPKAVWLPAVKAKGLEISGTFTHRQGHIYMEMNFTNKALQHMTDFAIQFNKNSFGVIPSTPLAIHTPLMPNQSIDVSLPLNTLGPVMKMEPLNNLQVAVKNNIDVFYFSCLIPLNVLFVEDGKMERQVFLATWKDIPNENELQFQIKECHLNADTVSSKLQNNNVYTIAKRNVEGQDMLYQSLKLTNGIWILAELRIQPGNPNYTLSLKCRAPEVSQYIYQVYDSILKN

What is called inhibition is the relative decrease from the control value, in per cent. With `CCOc1ccc2[nH]c3c(=O)n(CCc4ccc(OC)cc4)cnc3c2c1`, the percent of DMSO control GFP in assay [1] is 99.5% (inactive). The GFP response vs DMSO was 112% (inactive) in [2] and 120% (inactive) in assay [4]. Besides, the percent response of DMSO control in assay [3] is 90.1% (inactive). The GFP response, % of DMSO in [5] is 101% (inactive). In assay [6], this compound displayed a double positive events of 61.3%. For the same compound, the vesicle binding response in assay [6] is 211% (inactive). In addition, the inhibition in [7] was 6.4% (inactive); in [11], -8.18% (inactive); in assay [15] it was 5% (inactive). Also, the superoxide response (% of plate) in [8] is 99.7% (inactive). Besides, the aptamer binding inhibition in assay [9] is 0% (inactive). The figures for the response in [10] and in assay [12] were 0.24% (inactive) and 65.9% (active), respectively. Also, in assay [13], the binding (% of control) was 102% (inactive). The efflux inhibition (fraction of control) in [14] was 0.12 (inactive). The differentiation response in assay [16] is 29.6% (inactive).

`O=C(COc1ccc2ccc(=O)oc2c1)c1ccccc1`: in [1], the percent of DMSO control GFP is 91.1% (inactive). In addition, the GFP response vs DMSO in [2] is 130% (inactive); in [4], 85.3% (inactive). Besides, the percent response of DMSO control in assay [3] was 102% (inactive). The GFP response, % of DMSO in [5] is 88.4% (inactive). The double positive events in assay [6] is 59.9%. Moreover, in assay [6], the vesicle binding response was 132% (inactive). Also, the values for the inhibition in [7], in [11] and in [15] were -8.09% (inactive), 14.3% (inactive) and -10% (inactive), respectively. In assay [8], the superoxide response (% of plate) was 98.8% (inactive). Further, the aptamer binding inhibition in assay [9] was 1% (inactive). Moreover, the response in assay [10] is -4.3% (inactive); in assay [12] it was -1.1% (inactive). For the same compound, the binding (% of control) in assay [13] is 97.6% (inactive). Besides, the efflux inhibition (fraction of control) in assay [14] was 0.19 (inactive). In assay [16], the differentiation response is -0.82% (inactive).

Take `O=C1c2cccc3cccc(c23)C(=O)N1c1ccccn1`: in [1], the percent of DMSO control GFP is 107% (inactive). Besides, the GFP response vs DMSO in assay [2] was 101% (inactive); in [4], 97.3% (inactive). Moreover, in assay [3], the percent response of DMSO control is 109% (inactive). In [5], the GFP response, % of DMSO is 107% (inactive). The compound also showed a double positive events in assay [6] of 58.2%. In addition, the vesicle binding response in assay [6] was 79.7% (inactive). Besides, the inhibition is 9.92% (inactive) in assay [7], 1.31% (inactive) in assay [11] and -11% (inactive) in assay [15]. Moreover, in assay [8], the superoxide response (% of plate) is 107% (inactive). Besides, the aptamer binding inhibition in assay [9] is 4% (inactive). In addition, the results for the response in assay [10] and in assay [12] were -9.79% (inactive) and 3% (inactive), respectively. For the same compound, the binding (% of control) in [13] was 95.3% (inactive). Further, the efflux inhibition (fraction of control) in assay [14] was -0.07 (inactive). Also, the differentiation response in [16] was -1.71% (inactive).

On to `CC(C)COCC1CC2(CC(C)(c3csc(N)n3)OC2=O)C(=O)O1` (stereo not given), for which the percent of DMSO control GFP in assay [1] is 105% (inactive). In addition, the GFP response vs DMSO is 97.2% (inactive) in [2] and 84.8% (inactive) in assay [4]. Also, the percent response of DMSO control in [3] was 102% (inactive). Besides, the GFP response, % of DMSO in assay [5] was 102% (inactive). This compound also came in with a double positive events in [6] of 60.8%. Besides, the vesicle binding response in assay [6] is 78.1% (inactive). For the same compound, the values for the inhibition in assay [7], in [11] and in assay [15] were -9.79% (inactive), 0.87% (inactive) and -16% (inactive), respectively. Moreover, the superoxide response (% of plate) in assay [8] is 93% (inactive). Besides, the aptamer binding inhibition in [9] was 5% (inactive). Besides, the figures for the response in [10] and in assay [12] were -1.1% (inactive) and -4.21% (inactive), respectively. Also, the binding (% of control) in [13] is 94% (inactive). Moreover, the efflux inhibition (fraction of control) in assay [14] is 0.14 (inactive). Moreover, the differentiation response in assay [16] was -4.64% (inactive).

As for `O=C(O)CCC(=O)c1ccc(-c2ccccc2)cc1`, the percent of DMSO control GFP in [1] is 102% (inactive). Also, the GFP response vs DMSO in assay [2] was 102% (inactive); in [4], 125% (inactive). Besides, the percent response of DMSO control in [3] was 102% (inactive). Also, in assay [5], the GFP response, % of DMSO was 108% (inactive). The double positive events in [6] was 65.4%. For the same compound, the vesicle binding response in assay [6] is 245% (inactive). Besides, the inhibition in assay [7] is -9.13% (inactive); in [11] it was 10.7% (inactive); in assay [15], 0% (inactive). Further, in [8], the superoxide response (% of plate) was 99.8% (inactive). Further, the aptamer binding inhibition in assay [9] is -1% (inactive). For the same compound, the response was 11.2% (inactive) in assay [10] and -4.64% (inactive) in [12]. For the same compound, the binding (% of control) in assay [13] is 103% (inactive). Besides, the efflux inhibition (fraction of control) in assay [14] was 0.36 (inactive). Also, the differentiation response in assay [16] is -11.9% (inactive).

These data come from PubChem BioAssay.
